# Many of the other results were omitted from the sample, so the strongest signals are more common in it than they were.
# Assays:
# Assay in all cases: glycan array binding signal (z-score within array); higher = stronger binding
# Settings in all cases: glycan notation: IUPAC condensed, linker removed
# [1] = molecular target: Fuc(a1-2)[Gal(a1-3)]Gal(b1-4)Glc
# How it was run: (§1)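 Negative Z-scores can be read as non-binding. The Z-score is calculated within each array and then averaged across arrays of one protein sequence at different concentrations or buffers and across linkers. Arrays, 3228 in all, were curated from the Consortium for Functional Glycomics database and kept only where the protein sequence was available.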
# [2] = molecular target: Fuc(a1-2)[GalNAc(a1-3)]Gal(b1-4)[Fuc(a1-3)]GlcNAc
# How it was run: as §1
# Fuc(a1-3)GlcNAc = molecular target: Fuc(a1-3)GlcNAc
# How it was run: as §1
# [3] = molecular target: Gal(b1-3)GalNAc(b1-3)Gal(a1-4)Gal(b1-4)Glc
# How it was run: as §1
# [4] = molecular target: Gal(b1-3)[GlcNAc(b1-6)]GalNAc
# How it was run: as §1
# [5] = molecular target: Gal(b1-3)[Neu5Ac(a2-6)]GalNAc
# How it was run: as §1
# [6] = molecular target: Gal(b1-4)GalNAc(b1-3)[Fuc(a1-2)]Gal(b1-4)GlcNAc
# How it was run: as §1
# [7] = molecular target: GalNAc(b1-3)Gal(a1-4)Gal(b1-4)GlcNAc
# How it was run: as §1
# [8] = molecular target: GlcNAc(b1-6)Gal(b1-4)GlcNAc
# How it was run: as §1
# [9] = molecular target: Man(a1-2)Man(a1-2)Man(a1-3)Man
# How it was run: as §1
# [10] = molecular target: Neu5Ac(a2-3)Gal(b1-3)GalNAc(b1-3)Gal(a1-4)Gal(b1-4)Glc
# How it was run: as §1
# [11] = molecular target: Neu5Ac(a2-3)Gal(b1-3)[Fuc(a1-4)]GlcNAc
# How it was run: as §1
# [12] = molecular target: Neu5Ac(a2-3)Gal(b1-4)GlcNAc(b1-3)Gal(b1-4)GlcNAc(b1-3)Gal(b1-4)GlcNAc
# How it was run: as §1
# [13] = molecular target: Neu5Ac(a2-3)Gal(b1-4)GlcNAc(b1-3)Gal(b1-4)[Fuc(a1-3)]GlcNAc
# How it was run: as §1
# [14] = molecular target: Neu5Ac(a2-3)[Neu5Ac(a2-6)]GalNAc
# How it was run: as §1
# [15] = molecular target: Neu5Ac(a2-6)GalNAc(b1-4)GlcNAc
# How it was run: as §1
# [16] = molecular target: Neu5Gc(a2-3)Gal(b1-3)[Fuc(a1-4)]GlcNAc
# How it was run: as §1
# [17] = molecular target: Neu5Gc(a2-3)Gal(b1-4)GlcNAc
# How it was run: as §1
# [18] = molecular target: Fuc(a1-2)[Gal(a1-3)]Gal(b1-4)GlcNAc(b1-3)Gal(b1-4)Glc
# How it was run: as §1
# [19] = molecular target: Fuc(a1-3)[Gal(b1-4)]GlcNAc(b1-3)Gal(b1-4)Glc
# How it was run: as §1
# Gal(b1-4)Glc = molecular target: Gal(b1-4)Glc
# How it was run: as §1
# [20] = molecular target: Gal(b1-4)GlcNAc(b1-2)Man(a1-3)[Gal(b1-4)GlcNAc(b1-2)Man(a1-6)]Man(b1-4)GlcNAc(b1-4)[Fuc(a1-6)]GlcNAc
# How it was run: as §1
# [21] = molecular target: Gal(b1-4)GlcNAc(b1-2)Man(a1-3)[Gal(b1-4)GlcNAc(b1-2)Man(a1-6)][GlcNAc(b1-4)]Man(b1-4)GlcNAc(b1-4)[Fuc(a1-6)]GlcNAc
# How it was run: as §1
# Glc(a1-4)Glc = molecular target: Glc(a1-4)Glc
# How it was run: as §1
# [22] = molecular target: Glc(a1-6)Glc(a1-4)Glc(a1-4)Glc
# How it was run: as §1
# [23] = molecular target: Glc(a1-6)Glc(a1-6)Glc(a1-6)Glc(a1-6)Glc(a1-6)Glc(a1-6)Glc(a1-6)Glc
# How it was run: as §1
# [24] = molecular target: GlcA(b1-3)Gal(b1-4)GlcNAc(b1-3)Gal(b1-4)Glc
# How it was run: as §1
# [25] = molecular target: GlcNAc(a1-4)Gal(b1-3)[Fuc(a1-2)]Gal
# How it was run: as §1
# [26] = molecular target: GlcNAc(b1-2)[GlcNAc(b1-4)]Man(a1-3)[GlcNAc(b1-2)[GlcNAc(b1-4)][GlcNAc(b1-6)]Man(a1-6)][GlcNAc(b1-4)]Man(b1-4)GlcNAc(b1-4)GlcNAc
# How it was run: as §1
# [27] = molecular target: GlcNAc(b1-4)GlcNAc(b1-4)GlcNAc
# How it was run: as §1
# [28] = molecular target: HexA(a1-3)GalNAc4S(b1-4)IdoA(a1-3)GalNAc4S(b1-4)IdoA(a1-3)GalNAc4S(b1-4)IdoA(a1-3)GalNAc4S(b1-4)IdoA(a1-3)GalNAc4S(b1-4)IdoA(a1-3)GalNAc4S(b1-4)IdoA(a1-3)GalNAc4S
# How it was run: as §1
# [29] = molecular target: Man(a1-2)Man(a1-3)[Man(a1-2)Man(a1-6)[Man(a1-3)]Man(a1-6)]Man(b1-4)GlcNAc(b1-4)GlcNAc
# How it was run: as §1
# [30] = molecular target: Man(a1-2)Man(a1-3)[Man(a1-3)[Man(a1-6)]Man(a1-6)]Man(b1-4)GlcNAc(b1-4)GlcNAc
# How it was run: as §1
# [31] = molecular target: Man(a1-3)[Man(a1-6)]Man(a1-6)[Man(a1-3)]Man
# How it was run: as §1
# [32] = molecular target: Neu4Ac5Ac(a2-3)Gal(b1-4)Glc
# How it was run: as §1
# [33] = molecular target: Neu5Ac(a2-3)Gal(b1-4)[Fuc(a1-3)]GlcNAc6S(b1-3)Gal(b1-4)Glc
# How it was run: as §1
# [34] = molecular target: Neu5Ac(a2-6)Gal(b1-3)GlcNAc(b1-3)[Fuc(a1-3)[Gal(b1-4)]GlcNAc(b1-6)]Gal(b1-4)Glc
# How it was run: as §1
# Neu5Ac(a2-6)Gal(b1-4)Glc = molecular target: Neu5Ac(a2-6)Gal(b1-4)Glc
# How it was run: as §1
# [35] = molecular target: Neu5Ac(a2-8)Neu5Ac(a2-3)Gal(b1-3)GalNAc(b1-4)[Neu5Ac(a2-3)]Gal(b1-4)Glc
# How it was run: as §1
# [36] = molecular target: Neu5Ac(a2-8)Neu5Ac(a2-8)Neu5Ac(a2-8)Neu5Ac(a2-8)Neu5Ac
# How it was run: as §1
# [37] = molecular target: Xyl(a1-6)Glc(b1-4)[Xyl(a1-6)]Glc(b1-4)[Xyl(a1-6)]Glc(b1-4)Glc
# How it was run: as §1
binder,measurement,setting,value
"HMGB1 (Rattus norvegicus), P63159 (protein) MGKGDPKKPRGKMSSYAFFVQTCREEHKKKHPDASVNFSEFSKKCSERWKTMSAKEKGKFEDMAKADKARYEREMKTYIPPKGETKKKFKDPNAPKRPPSAFFLFCSEYRPKIKGEHPGLSIGDVAKKLGEMWNNTAADDKQPYEKKAAKLKEKYEKDIAAYRAKGKPDAAKKGVVKAEKSKKKKEEEDDEEDEEDEEEEEEEEDEDEEEDDDDE",glycan array binding signal (z-score),[1],0.151
same,glycan array binding signal (z-score),[2],-0.019
same,glycan array binding signal (z-score),Fuc(a1-3)GlcNAc,9.99
same,glycan array binding signal (z-score),[3],-0.447
same,glycan array binding signal (z-score),[4],-0.335
same,glycan array binding signal (z-score),[5],-0.379
same,glycan array binding signal (z-score),[6],-0.322
same,glycan array binding signal (z-score),[7],2.44
same,glycan array binding signal (z-score),[8],2.57
same,glycan array binding signal (z-score),[9],-0.58
same,glycan array binding signal (z-score),[10],-0.21
same,glycan array binding signal (z-score),[11],-0.164
same,glycan array binding signal (z-score),[12],-0.169
same,glycan array binding signal (z-score),[13],2.06
same,glycan array binding signal (z-score),[14],-0.263
same,glycan array binding signal (z-score),[15],2.1
same,glycan array binding signal (z-score),[16],2.69
same,glycan array binding signal (z-score),[17],0.031
"CLECSF8 (Mus musculus), Q9Z2H6 (protein) HYFLRWTRGSVVKLSDYHTRVTCIREEPQPGATGGTWTCCPVSWRAFQSNCYFPLNDNQTWHESERNCSGMSSHLVTINTEAEQNFVTQLLDKRFSYFLGLADENVEGQWQWVDKTPFNPHTVFWEKGESNDFMEEDCVVLVHVHEKWVWNDFPCHFEVRRICKLPGITFNWKPSK",glycan array binding signal (z-score),[18],-0.424
same,glycan array binding signal (z-score),[19],-0.424
same,glycan array binding signal (z-score),Gal(b1-4)Glc,-0.424
same,glycan array binding signal (z-score),[20],-0.424
same,glycan array binding signal (z-score),[21],-0.424
same,glycan array binding signal (z-score),Glc(a1-4)Glc,0.06
same,glycan array binding signal (z-score),[22],3.29
same,glycan array binding signal (z-score),[23],1.5
same,glycan array binding signal (z-score),[24],3.5
same,glycan array binding signal (z-score),[25],-0.424
same,glycan array binding signal (z-score),[26],-0.424
same,glycan array binding signal (z-score),[27],1.74
same,glycan array binding signal (z-score),[28],0.136
same,glycan array binding signal (z-score),[29],-0.424
same,glycan array binding signal (z-score),[30],-0.424
same,glycan array binding signal (z-score),[31],4.16
same,glycan array binding signal (z-score),[32],0.312
same,glycan array binding signal (z-score),[33],-0.424
same,glycan array binding signal (z-score),[34],-0.424
same,glycan array binding signal (z-score),Neu5Ac(a2-6)Gal(b1-4)Glc,-0.424
same,glycan array binding signal (z-score),[35],9.51
same,glycan array binding signal (z-score),[36],1.77
same,glycan array binding signal (z-score),[37],3.32

# — the supplement of paper PMC8728848
